Bioassay records as filed in PubChem.
In the library only some 2.3% were active in any assay of this set; here they are far more common.
MEKK3 PB1 HTS – raises or lowers MEK5 binding to the human MEKK3 PB1 domain; Q99759; AID 1529; 1.4% of 290,000 active; binding response (% of control), % at 10 µM; bead-based flow cytometry, Alexa488-MEK5 binding to MEKK3; actives lie on both sides; 0 = blocked by unlabeled MEK5, 100 = vehicle;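 active means binding response more than 3 SD above or below the average of its plate-row segment, actives on both sides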;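 further: Alexa488 bead fluorescence after subtracting the streptavidin-only scavenger bead signal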
Target sequence (Q99759 whole entry, looked up, the tested form may be a part): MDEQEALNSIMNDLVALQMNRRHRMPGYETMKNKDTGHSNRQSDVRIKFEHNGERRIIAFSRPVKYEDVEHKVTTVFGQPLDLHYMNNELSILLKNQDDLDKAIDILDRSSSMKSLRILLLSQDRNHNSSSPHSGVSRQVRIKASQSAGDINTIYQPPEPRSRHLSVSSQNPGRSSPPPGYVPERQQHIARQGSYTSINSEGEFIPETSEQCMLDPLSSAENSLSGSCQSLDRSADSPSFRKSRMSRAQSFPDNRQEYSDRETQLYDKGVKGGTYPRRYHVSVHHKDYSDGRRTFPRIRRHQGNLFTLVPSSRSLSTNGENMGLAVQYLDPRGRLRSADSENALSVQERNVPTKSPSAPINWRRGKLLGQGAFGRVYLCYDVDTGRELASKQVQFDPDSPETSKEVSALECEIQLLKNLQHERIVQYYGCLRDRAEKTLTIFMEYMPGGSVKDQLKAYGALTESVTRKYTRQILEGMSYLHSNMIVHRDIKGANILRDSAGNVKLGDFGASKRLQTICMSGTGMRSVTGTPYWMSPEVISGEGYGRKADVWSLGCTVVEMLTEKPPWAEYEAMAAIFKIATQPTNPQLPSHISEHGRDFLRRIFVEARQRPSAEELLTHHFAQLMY
UBC13 inh – blocks human UBC13 polyubiquitin chain formation | 0.47% of 330,000 active | TR-FRET | inhibition, % at 20 µM | AID 485273; in the data active means inhibition above about 45%, passing the limit was not always enough
MEKK2wt PB1 HTS – raises or lowers MEK5 binding to wildtype human MEKK2 PB1 domain; bead flow cytometry, Alexa488-MEK5 binding to MEKK2 WT; actives lie on both sides; 1.1% of 290,000 active; Q9Y2U5; binding response (% of control), % at 10 µM; in the data active means binding response below about 67% or above about 130%
MEKK2mut PB1 HTS – signal of MEK5 binding to mutant human MEKK2 PB1 domain | percent response, % at 10 µM | bead flow cytometry, Alexa488-MEK5 binding to MEKK2 mutant | 0.35% of 290,000 active; in the data active means percent response above about 24%, passing the limit was not always enough
MEKK2wt confirm – raises or lowers MEK5 binding to wildtype human MEKK2, retest; shares compounds with MEKK3 PB1 HTS; bead flow cytometry, Alexa488-MEK5 binding to MEKK2 WT; actives lie on both sides; binding response (% of control), % at 10 µM; 2.4% of 5,900 active; AID 1892; in the data active means binding response below about 16% or above about 210%; inactive means in between
MEKK2mut-MEK5 – signal of MEK5 binding to mutant human MEKK2, retest | shares compounds with MEKK3 PB1 HTS | AID 1893 | percent response, % at 10 µM | 2% of 5,900 active | bead flow cytometry, Alexa488-MEK5 binding to MEKK2 mutant; in the data active means percent response mostly above about 71%, no sharp cut-off; inactive means mostly below about 38%;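 further: higher means compound restores mutant binding toward wildtype level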
MEKK3 confirm – confirmation of inhibitors of MEK5 binding to human MEKK3 | AID 1894 | bead flow cytometry, Alexa488-MEK5 binding to MEKK3; active compounds read low | 1.8% of 5,900 active | shares compounds with MEKK3 PB1 HTS | binding response (% of control), % at 10 µM;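 active means binding response below 72% of control, or above a set upper limit, though filed actives all read lower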;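 further: lower values mean stronger disruption of MEK5 binding to MEKK3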
A number is an active result; [ ] = another dose, or the depositor's remark.

How did Cc1c(C(=O)NCCSCc2c(F)cccc2Cl)cnn1-c1ccc(Cl)cc1 do in these assays?
MEKK3 PB1 HTS: 129.0; UBC13 inh: inactive; MEKK2wt PB1 HTS: inactive; MEKK2mut PB1 HTS: inactive; MEKK2wt confirm: inactive; MEKK2mut-MEK5: inactive; MEKK3 confirm: inactive

What do the screens show for `COC(=O)CCCC1=CC2=CC(=O)C(C)(OC(=O)c3cccs3)C(=O)C2=CN1C1CC1` (configuration not stated)?
MEKK3 PB1 HTS: inactive; UBC13 inh: inactive; MEKK2wt PB1 HTS: 142; MEKK2mut PB1 HTS: inactive; MEKK2wt confirm: inactive; MEKK2mut-MEK5: inactive; MEKK3 confirm: inactive

Results for CCN(CC)CCN(C(=O)c1ccc2ccccc2c1)c1nc2ccc(OC)cc2s1 ?
MEKK3 PB1 HTS: inactive; UBC13 inh: inactive; MEKK2wt PB1 HTS: inactive; MEKK2mut PB1 HTS: inactive

Results for COC(=O)CCC(=O)OC1(C)C(=O)C2=CN(CC(C)C)C(c3ccc(OC)cc3)=CC2=C(Br)C1=O (configuration not stated) ?
MEKK3 PB1 HTS: inactive; UBC13 inh: inactive; MEKK2wt PB1 HTS: -7.0[inhibitor]; MEKK2mut PB1 HTS: inactive; MEKK2wt confirm: inactive; MEKK2mut-MEK5: inactive; MEKK3 confirm: 71

How did O=C(CN1CCN(Cc2ccc(Cl)cc2)CC1)N/N=C/c1ccncc1 do in these assays?
MEKK3 PB1 HTS: inactive; UBC13 inh: inactive; MEKK2wt PB1 HTS: inactive; MEKK2mut PB1 HTS: inactive

Results for CCN(Cc1ccccc1)S(=O)(=O)c1ccc(C(=O)N(CCCN(C)C)c2nc3ccc(F)cc3s2)cc1 ?
MEKK3 PB1 HTS: inactive; UBC13 inh: inactive; MEKK2wt PB1 HTS: 210.0; MEKK2mut PB1 HTS: 38.0; MEKK2wt confirm: 208.0; MEKK2mut-MEK5: inactive; MEKK3 confirm: inactive

Results for COc1ccc(OC)c(NC(=O)CC2SC(=Nc3ccc(F)cc3)N(CCC3=CCCCC3)C2=O)c1 (configuration not stated) ?
MEKK3 PB1 HTS: 139; UBC13 inh: inactive; MEKK2wt PB1 HTS: inactive; MEKK2mut PB1 HTS: inactive; MEKK2wt confirm: inactive; MEKK2mut-MEK5: inactive; MEKK3 confirm: inactive

How did CSCCCNC(=S)N1CCN(c2ccc(C(C)=O)cc2)CC1 do in these assays?
MEKK3 PB1 HTS: 5.0[inhibitor]; UBC13 inh: inactive; MEKK2wt PB1 HTS: 6.0[inhibitor]; MEKK2mut PB1 HTS: inactive; MEKK2wt confirm: inactive; MEKK2mut-MEK5: inactive; MEKK3 confirm: inactive

Results for CC1CN(c2nc3ccccc3nc2C(C#N)C(=O)NC2CCCCC2)CC(C)O1 (configuration not stated) ?
MEKK3 PB1 HTS: 15[inhibitor]; UBC13 inh: inactive; MEKK2wt PB1 HTS: 22; MEKK2mut PB1 HTS: inactive; MEKK2wt confirm: inactive; MEKK2mut-MEK5: inactive; MEKK3 confirm: inactive

Results for COc1ccc(NC(=S)N(CCCN2CCC(C)CC2)Cc2cccs2)cc1Cl ?
MEKK3 PB1 HTS: inactive; UBC13 inh: inactive; MEKK2wt PB1 HTS: inactive; MEKK2mut PB1 HTS: inactive

Results for COc1ccc(S(=O)(=O)N2CCC(C(=O)NCCc3ccc4c(c3)OCO4)CC2)cc1 ?
MEKK3 PB1 HTS: 48.0[inhibitor]; UBC13 inh: inconclusive; MEKK2wt PB1 HTS: inactive; MEKK2mut PB1 HTS: inactive; MEKK2wt confirm: inactive; MEKK2mut-MEK5: inactive; MEKK3 confirm: inactive

How did Cc1ccccc1Nc1cc(C)c2c(O)cccc2n1 do in these assays?
MEKK3 PB1 HTS: 57[inhibitor]; UBC13 inh: inactive; MEKK2wt PB1 HTS: inactive; MEKK2mut PB1 HTS: inactive; MEKK2wt confirm: inactive; MEKK2mut-MEK5: inactive; MEKK3 confirm: inactive

What do the screens show for `O=C(COc1ccccc1Cl)NCCCNC(=O)c1cccnc1`?
MEKK3 PB1 HTS: inactive; UBC13 inh: inactive; MEKK2wt PB1 HTS: inactive; MEKK2mut PB1 HTS: inactive

How did COc1ccc(S(=O)(=O)N2CCC(C(=O)N[C@@H](C)C(=O)NCc3ccccc3OC)CC2)cc1 do in these assays?
MEKK3 PB1 HTS: inactive; UBC13 inh: inactive; MEKK2wt PB1 HTS: inactive; MEKK2mut PB1 HTS: inactive

Results for Cc1onc(-c2ccccc2Cl)c1C(=O)NCCN1Cc2ccccc2C1=O ?
MEKK3 PB1 HTS: 1.0[inhibitor]; UBC13 inh: inactive; MEKK2wt PB1 HTS: 2.0[inhibitor]; MEKK2mut PB1 HTS: inactive; MEKK2wt confirm: inactive; MEKK2mut-MEK5: inactive; MEKK3 confirm: inactive

What do the screens show for `CC(Nc1nc(N2CCCCC2)nc2ccccc12)c1ccccc1` (configuration not stated)?
MEKK3 PB1 HTS: inactive; UBC13 inh: inactive; MEKK2wt PB1 HTS: 210; MEKK2mut PB1 HTS: inactive; MEKK2wt confirm: inactive; MEKK2mut-MEK5: inactive; MEKK3 confirm: inactive
